Screens as filed in PubChem.
This is a sample that favours compounds with a hit; in the whole collection about 3.6% have one here.
PI5P4K alpha inh – PI5P4K alpha (human) kinase inhibition; P48426; PI5P4Kalpha enzyme, ADP-Glo luminescence, 60 min; stronger effect = lower value; max response, %; 330,000 compounds, 1.2% hits; AID 652105; active = max response of -50% or lower; inconclusive = between -30% and -50%; inactive = -30% or higher; also: value at the top dose of about 77 µM; % is scaled to controls: 0 for no effect and ±100 for the full control effect
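ADP-Glo luminescence end-point read after a 60 min room-temperature kinase reaction of PI5P4Kalpha plus substrate, initiated with ATP at 5 microM final. Buffer: 0.038 M HEPES pH 7.4, EGTA, 0.1% CHAPS, 5% DMSO.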
Rango release inh – prevents RanGTP from dissociating the Rango-importin beta complex; AID 540253; O95149+P62826; Biochemical FRET Rango-importin beta, RanGTP-induced dissociation; 340,000 compounds, 0.071% hits; Potency, µM (highest dose often 46.1 µM), inactives show top-dose activity change, negative = inhibition; calls by dose curve; also: potency is read from the fitted curve at half-maximal effect; % of control where 0% means no effect; nearly all actives have a fitted effect of over 45% in size
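FRET read at 45 min, room temperature: inhibitors block the CFP/YFP signal rise when RanGTP (0.6 uM Ran, 2 mM GTP, 0.2 uM RCC1) frees Rango (0.1 uM) from importin beta (0.25 uM). Pre-read after 5 min compound exposure flags interference.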
KAT2A inh – blocks human GCN5L2 histone acetyltransferase; 390,000 compounds, 0.21% hits; GCN5L2 HAT assay, ThioGlo1 CoA-SH fluorescence; AID 504327; Potency, µM (titrated, usually from 58.9 µM), for inactives: at the highest dose activity change, negative = inhibition, hits mostly inhibitors; Q92830; also: potency is read from the fitted curve at half-maximal effect; % is scaled to controls: 0 for no effect and ±100 for the full control effect
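Preincubate 20nM GCN5L2 with compound 15 min, RT → add 50uM ThioGlo1 + 75uM H3(1-25) + 70uM acetyl-CoA → read fluorescence 0 and 20 min. Primary qHTS; fluorescent artifacts likely.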
Rango-impB inh – prevents formation of the Rango-importin beta complex. Q14974. Rango CFP/YFP FRET sensor + importin beta, 45 min. Potency, µM (series often up to 92.2 µM), inactives show top-dose inhibition of complex formation. 340,000 compounds, 0.031% hits. AID 540263; calls by dose curve;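 also: potency is read from the fitted curve at half-maximal effect; 0% = DMSO wells and 100% = buffer wells lacking importin beta; nearly all actives have a fitted effect of over 15% in size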
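Inhibition scored from the CFP 486 nm/YFP 530 nm FRET ratio 45 min after adding 0.125 microM importin beta to 50 nM Rango biosensor preincubated 5 min with compound (room temperature, PBS with DTT, Tween-20, BSA). No-importin wells as positive control.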
VDR inhibitor – vitamin D3 receptor (human) inhibition. P11473. VDR-SRC2-3 peptide fluorescence polarization, 2 h. Potency, µM, inactives show max response, negative = inhibition, usual class: inhibitors. 400,000 compounds, 0.93% hits. AID 504847; also: potency is read from the fitted curve at half-maximal effect; % is scaled to controls: 0 for no effect and ±100 for the full control effect
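Signal is fluorescence polarization, reporting how far test compounds block the interaction of VDR with the SRC2-3 coregulator peptide after a 2 h room-temperature incubation.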
PLK1 PBD block – blocks phosphopeptide binding to human PLK1 polo-box domain; Potency, µM, for the others: max response, negative = inhibition, usual class: inhibitors; P53350; Plk1 PBD binding of FITC phosphopeptide, fluorescence polarization; 360,000 compounds, 2.8% hits; also: potency is read from the fitted curve at half-maximal effect; series mostly up to about 57 µM; % is scaled to controls: 0 for no effect and ±100 for the full control effect; nearly all actives have a fitted effect of over 65% in size
Target sequence (P53350 whole entry, looked up, the tested form may be a part): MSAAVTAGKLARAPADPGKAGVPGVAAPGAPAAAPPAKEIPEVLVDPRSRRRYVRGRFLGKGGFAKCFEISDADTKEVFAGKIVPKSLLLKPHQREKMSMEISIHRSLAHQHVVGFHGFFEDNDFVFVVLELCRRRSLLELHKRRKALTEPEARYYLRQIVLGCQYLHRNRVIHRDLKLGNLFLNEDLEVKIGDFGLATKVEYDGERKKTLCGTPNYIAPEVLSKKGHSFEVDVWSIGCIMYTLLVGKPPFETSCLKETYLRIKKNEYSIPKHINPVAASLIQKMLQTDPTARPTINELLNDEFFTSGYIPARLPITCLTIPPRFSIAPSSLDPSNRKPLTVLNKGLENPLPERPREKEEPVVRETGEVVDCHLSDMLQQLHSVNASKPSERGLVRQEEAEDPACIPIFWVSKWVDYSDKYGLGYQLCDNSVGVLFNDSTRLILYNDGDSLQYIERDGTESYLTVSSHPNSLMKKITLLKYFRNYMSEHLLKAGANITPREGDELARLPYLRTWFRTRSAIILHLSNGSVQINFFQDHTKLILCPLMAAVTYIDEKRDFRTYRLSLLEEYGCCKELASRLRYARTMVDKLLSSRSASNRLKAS
* marks the source's active call; other numbers are inactive results; [ ] = remark or other dose. Unless noted, calls follow the shape of the dose curve; as a rule, active = well fitted curve in the direction sought with a large enough effect; inconclusive = small, poorly fitted or top-dose-only effect, or another doubt; inactive = no such curve, though single readings can be large; an effect the other way counts as inactive or inconclusive.

For C/C(O)=C(\N=Nc1cc(C)ccc1O)C(N)=O the results were PI5P4K alpha inh -6, Rango release inh -13%, KAT2A inh -6%, Rango-impB inh 2%, VDR inhibitor -3% and PLK1 PBD block 30µM*.
CN(C)C(=O)c1ccc(NC(=O)c2cc(-n3cnnc3)ccc2Cl)cc1 was read as PI5P4K alpha inh 4, Rango release inh 14%, KAT2A inh 2%, Rango-impB inh inconclusive, VDR inhibitor inconclusive and PLK1 PBD block 17µM*.
For COCCNC(=O)/C(C#N)=C/C=C/c1ccccc1 the results were PI5P4K alpha inh -6, Rango release inh -10%, KAT2A inh -4%, Rango-impB inh -1%, VDR inhibitor -9% and PLK1 PBD block -15%.
`CCCCCCCCCCCCN1[C@@H](CC(=O)O)c2cc(C(F)(F)F)ccc2S1(=O)=O` gave PI5P4K alpha inh inconclusive, Rango release inh -6%, Rango-impB inh -4%, VDR inhibitor inconclusive and PLK1 PBD block 34µM*.
`Cc1ccc(NC(=O)C2(c3ccccc3)CCOCC2)cc1` gave PI5P4K alpha inh inconclusive, Rango release inh -21%, KAT2A inh 0%, Rango-impB inh 3%, VDR inhibitor -15% and PLK1 PBD block 27µM*.
Screening COc1cc(NC(=O)CSc2cc(=O)n(C)c3ccccc23)cc(OC)c1OC returned KAT2A inh -2% and VDR inhibitor -14%.
CCOc1ccccc1NC(=O)C(=O)/C=C(\O)c1cc(OC)ccc1OC was read as PI5P4K alpha inh -9, Rango release inh 7%, KAT2A inh 4%[0.501 µM], Rango-impB inh 0%, VDR inhibitor inconclusive and PLK1 PBD block 21µM*.
`O=c1cc(-c2ccccc2)ss1` gave PI5P4K alpha inh -16, Rango release inh -3%, Rango-impB inh 5%, VDR inhibitor inconclusive and PLK1 PBD block 12µM*.
For O=S(=O)(c1cccc(Br)c1)N1CCN(c2nc(-c3cccs3)nc3ccccc23)CC1 the results were VDR inhibitor -6%.
CNCCCCc1cnc(C)c2[nH]c3ccccc3c12 was read as VDR inhibitor -2%.
COC(=O)N1CCC[C@@]2(CCN(C(=O)Nc3cccc(C#N)c3)C2)C1 was read as KAT2A inh -7% and VDR inhibitor -8%.
Screening CCOCCc1nn2c(=O)cc(COC(=O)C(CC)c3ccccc3)nc2s1 (stereo not drawn) returned KAT2A inh -20% and VDR inhibitor -1%.
For Clc1ccccc1-c1nc(Nc2ccncc2)c2ccccc2n1 the results were KAT2A inh -30% and VDR inhibitor 35µM*.
`Cc1cc(N/N=C/c2ccco2)c2ccccc2n1` gave PI5P4K alpha inh -27, Rango release inh 11%, KAT2A inh -5%, Rango-impB inh 2%, VDR inhibitor inconclusive and PLK1 PBD block 24µM*.
For CCOC(=O)N1CCc2c(sc3[nH]c(=S)[nH]c(=S)c23)C1 the results were PI5P4K alpha inh -67*, Rango release inh 7%, KAT2A inh 1%, Rango-impB inh 0%, VDR inhibitor -6% and PLK1 PBD block inconclusive.
CCOC(=O)COc1ccc(/C=C2/C(=O)NN(c3ccc(F)cc3)C2=O)cc1OC was read as PI5P4K alpha inh 0, Rango release inh 29%, KAT2A inh -8%, Rango-impB inh 0%, VDR inhibitor -22% and PLK1 PBD block 27µM*.
Screening COc1cc(C=CC(=O)c2ccccc2)cc(OC)c1OC returned PI5P4K alpha inh -2 and PLK1 PBD block -22%.
